Measurements as given in PubChem BioAssay AID430 (Sanford-Burnham Center for Chemical Genomics, 2006).
The whole screen tested about 63,000 compounds, of which about 1,100 (1.7%) were called active. This is one part of a sample in which actives are shown more often than they occur. Measured potencies and affinities stand elsewhere. Unmarked numbers belong to inactive results. Cut-off read from the data, not from the text of the source: active = cytotoxicity above about 50%; inactive = the rest.

Test: cytotoxicity in HPDE-C7 cells, cell-based, fluorescence, HTS (AID 430);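 note: cells exposed to compound for 48 hours before viability readout; 0% = vehicle and 100% = reference cytotoxic drug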
Settings: HPDE-C7 pancreatic duct cells viability, at 10 µM, stronger effect = higher value

Row | Compound | cytotoxicity
1 | COc1cc(C(=O)NCc2nnc(SCC(=O)N3CCC(C)CC3)o2)cc(OC)c1OC | -2.5%
2 | COc1ccc(C2=CC(c3ccc(OC)c(OC)c3)n3nnnc3N2)c(OC)c1 (stereo not drawn) | 14.7%
3 | COc1ccc(N(CC(=O)Nc2cc(C)ccc2OC)S(=O)(=O)c2c(C)noc2C)cc1 | 11.2%
4 | COC(=O)c1ccc(Oc2cc(C)nc(-n3nc(C)cc3C)n2)cc1 | 54.2% (active)
5 | CCn1c(SCC(=O)N2CCN(c3ccc(Cl)cc3)CC2)nc2ccccc2c1=O | 2.2%
6 | CCc1c(C)nc2cc(-c3ccc(OC)c(OC)c3)nn2c1N1CCCC1 | 8.9%
7 | CCC1Oc2ccccc2N(CC(=O)NCCC2=CCCCC2)C1=O (stereo not drawn) | 0.8%
8 | CN1CCN(C(c2cccnc2)c2ccc3cccnc3c2O)CC1 (stereo not drawn) | -9.1%
9 | NC(=O)c1cc2ccc(O)cc2oc1=NCc1ccccc1 | -0.1%
10 | CCn1c2ccccc2c2cc(CN3CCN(C(=O)c4ccco4)CC3)ccc21 | -25.2%
11 | O=C(N1CCOCC1)N1CCN(c2ccccn2)CC1 | -15.7%
12 | Cc1ccccc1NC(=O)N1CCCC(c2nc(-c3ccc(C(C)C)cc3)no2)C1 (stereo not drawn) | 33.3%
13 | Cc1c(C(=O)Nc2cccc(Cl)c2)oc2ccc(S(=O)(=O)N3CCC4(CC3)OCCO4)cc12 | 55.3% (active)
14 | COc1ccc(-n2c(SCCC#N)nnc2-c2cc(Cl)ccc2OC)cc1Cl | 50.2% (active)
15 | Cc1occc1C(=O)Nc1cccc(C(=O)NCc2ccccc2)c1 | -18%
16 | N#Cc1nc(-c2ccc(OCc3ccccc3)cc2)oc1N1CCOCC1 | 14.5%
17 | O=S1(=O)N=C(Nc2nc3c(s2)CCCC3)c2ccccc21 | -10%
18 | CC1=C(C(=O)Nc2ccccc2)C(c2ccco2)C(C#N)=C(SCc2ccccc2)N1 (stereo not drawn) | 63.1% (active)
19 | CCCc1[nH]nc2c1C1(C(=O)N(C(C)C)c3ccccc31)C(C#N)=C(N)O2 (stereo not drawn) | -41.8%
20 | Cc1nnc(SCC(=O)Nc2nc3c(s2)CC(C)CC3)s1 (stereo not drawn) | 1%
21 | CCN=C1SC(CC(=O)Nc2ccc(C(F)(F)F)cc2)C(=O)N1CC (stereo not drawn) | -10.9%
22 | CN1CCN(Cc2c(O)ccc3c(=O)c(Oc4ccccc4Cl)c(C(F)(F)F)oc23)CC1 | -17%
23 | CCOc1cccc(-c2nnc3sc(-c4ccco4)nn23)c1 | 21.5%
24 | CCCn1c(=O)c(C(=O)Nc2cnccn2)c(O)c2ccccc21 | -11.9%
25 | C=CCn1cnc2c(c1=O)c1nc3ccccc3nc1n2/N=C/c1cccc(OC)c1 | 48.5%

Row | Compound | cytotoxicity
26 | NC1=NC(=O)CC(C(=O)NCc2ccccc2)S1 (stereo not drawn) | -6.8%
27 | N#CC1=C(SCC(=O)NC23CC4CC(CC(C4)C2)C3)NC(=O)C(C#N)C12CCCCC2 (stereo not drawn) | 49.7%
28 | O=C(CCc1nc2ccccc2[nH]1)Nc1ccccc1 | -8.6%
29 | Cc1nnc(NC(=O)c2ccc(-c3cccc(C(F)(F)F)c3)o2)s1 | -13.1%
30 | CCOc1cccc(C(=O)Nc2nnc(-c3ccco3)s2)c1 | 2.3%
31 | Cc1ccc(-c2csc3ncn(/N=C/N(C)C)c(=O)c23)o1 | -6.4%
32 | Cc1cc(NC(=O)CS(=O)(=O)c2cn(Cc3cccc(F)c3)c3ccccc23)no1 | -2.5%
33 | Cc1cnc(NC(=O)c2c(O)c3cccc4c3n(c2=O)CCC4)s1 | 52.2% (active)
34 | O=C(Nc1ccc(-c2nc3ccccc3o2)cc1)C1CCCO1 (stereo not drawn) | 2.5%
35 | O=C(Nc1ccc(Cl)cc1)c1cc2nc(-c3ccco3)cc(C(F)(F)F)n2n1 | 66.2% (active)
36 | Cn1c(=O)[nH]c(=O)c2c1ncn2CCN1CCCCC1 | -5.6%
37 | CC(C)=C(C#N)c1nc2ccccc2s1 | -8.8%
38 | O=C(Nc1nnc(CC2=CCCCC2)s1)c1cccs1 | 0.5%
39 | O=C(O)c1ccc(CNC(=O)c2ccc(Br)o2)cc1 | 0.5%
40 | CCOc1cc(C#N)c(NC(=O)c2cccnc2)cc1OCC | 51.5% (active)
41 | c1csc(-c2ccc3ccccc3n2)c1 | 9.1%
42 | c1ccc(Cn2ncc3c(NCc4ccco4)ncnc32)cc1 | 8.9%
43 | COc1cc(NS(=O)(=O)c2ccc(C)cc2C)cc(OC)c1OC | 37%
44 | Cc1nc2oc3c(NCC4CCCO4)ncnc3c2c2c1COC(C)(C)C2 (stereo not drawn) | -3.9%
45 | CCOC(=O)N1CCN(C(=O)c2ccc3c(c2)sc2nc(-c4ccc(OC)cc4)cn23)CC1 | 12.1%
46 | COC(=O)c1cccc(S(=O)(=O)N(Cc2ccco2)Cc2cc3ccc(OC)cc3[nH]c2=O)c1 | -2.3%
47 | COc1cc(S(=O)(=O)N2CCC(N3CCCCC3)CC2)ccc1-n1cnnn1 | 9.2%
48 | O=C(O)C1CC(=O)N(c2ccc(F)c(F)c2)C1 (stereo not drawn) | -4.7%
49 | O=C(Nc1nc(-c2cc3ccccc3oc2=O)cs1)c1ccco1 | 85% (active)
50 | Cn1c(=O)n(C)c2cc(NS(C)(=O)=O)ccc21 | -29.4%

Row | Compound | cytotoxicity
51 | CCc1ccccc1NC(=O)C(CC)Sc1nc2cc3c(cc2c(=O)n1Cc1ccco1)OCO3 (stereo not drawn) | 2.1%
52 | CCOc1ccc(C2C=C(c3ccc(C)cc3)Nc3nnnn32)cc1 (stereo not drawn) | -0.9%
53 | O=C1CC(=O)N(Cc2cccs2)C(=O)N1 | -15.3%
54 | OCc1nn2c(c1Br)NC(c1ccccc1)CC2C(F)(F)F (stereo not drawn) | -8.4%
55 | CCn1c2ccccc2c2cc(Nc3cc(C)nc4ncnn34)ccc21 | 64.5% (active)
56 | O=C(C1Cc2ccccc2O1)N1CCCCC1 (stereo not drawn) | -12.6%
57 | Cc1ccc(NC(=O)c2nnn(-c3cc(C)cc(C)c3)c2N)cc1 | 55.6% (active)
58 | CCOc1ccccc1CN(Cc1ccco1)S(=O)(=O)c1ccc(-n2cnnn2)c(OC)c1 | 56.5% (active)
59 | Cc1ccc2nc(SCCC#N)nc(C)c2c1 | -10.1%
60 | COC(=O)C1=C(O)CSC1=Nc1cccc(C(F)(F)F)c1 | 6.1%
61 | COc1ccc2cc(CN(Cc3ccco3)C(c3nnnn3C3CCCCC3)C(C)C)c(=O)[nH]c2c1 (stereo not drawn) | -35.5%
62 | COc1ccc(S(=O)(=O)Cc2ccc(C(=O)N3CCN(c4ccccc4F)CC3)o2)cc1 | -21.7%
63 | C=CCn1c(NC(=O)c2ccccc2)c(C#N)c2nc3ccccc3nc21 | 45.1%
64 | Cc1ccc(C)c(N2CCN(C(=O)C3CCCN(S(=O)(=O)c4cnc[nH]4)C3)CC2)c1 (stereo not drawn) | -3.6%
65 | CCC(c1nnnn1C1CCCC1)N(Cc1cccs1)Cc1cc2cc(C)ccc2[nH]c1=O (stereo not drawn) | 56.4% (active)
66 | CCCn1c(=O)c(C(=O)Nc2nnc(CC)s2)c(O)c2ccccc21 | 51.2% (active)
67 | C=C(C)COc1ccc2c3c(c(=O)oc2c1OCC(=C)C)CCC3 | 11.5%
68 | CCCc1[nH]nc2c1C(c1cc(OC)cc(OC)c1)C(C#N)=C(N)O2 (stereo not drawn) | -4.3%
69 | Cc1cc(C)c2c3c(c(-c4ccccc4)n2n1)c(=O)n(C)c(=O)n3C | -6.5%
70 | COc1ccc2nc(NCCO)[nH]c2c1 | -13.5%
71 | O=C(NCCCN1CCCC1=O)NC12CC3CC(CC(C3)C1)C2 | -16.8%
72 | CCOC(=O)c1ccccc1NCN1C(=O)CSC1=O | -1.8%
73 | Cc1cc(C)n(-c2nc3c(c(=O)[nH]c(=O)n3C)n2CCc2ccccc2)n1 | 5.1%
74 | CC(=O)Nc1ccc(NC(=O)c2c(C)nc3ccccn23)cc1 | 6.8%
75 | CC(=O)C(C(C)=O)c1c(Cl)c(O)c(O)c2c(C(=O)c3ccccc3)coc12 | 82.2% (active)

Row | Compound | cytotoxicity
76 | COc1cc(NC(=O)C2CCCC2)c(OC)cc1Cl | -20.5%
77 | Nc1nc(NC(=O)c2ccco2)nn1-c1ccccc1 | 2%
78 | O=C(CSc1ccc2c(c1)OCCO2)NCCN1C(=O)CSC1=O | 3.6%
79 | O=C(CCN1Cc2ccccc2C1)c1ccc2c(c1)OCCO2 | -7.3%
80 | Cc1[nH]nc(-c2ccc(O)cc2O)c1-c1ccc(Cl)cc1 | 60.1% (active)
81 | Cc1nn(CCCC(=O)N2CCc3ccccc3C2)c(=O)c2cc3sccc3n12 | -7.2%
82 | O=C(Sc1nnnn1C1CCCCC1)c1cccs1 | -11.4%
83 | Cc1c(Br)c(C(F)(F)F)nn1CC(=O)NCC1CCCO1 (stereo not drawn) | -17.2%
84 | Clc1ccccc1CNc1ncnc2nc[nH]c12 | 3.9%
85 | Cc1ccc(S(=O)(=O)N2CCOCC2)cc1C(=O)O | -13.5%
86 | COc1ccc(CN2CCN(S(=O)(=O)c3ccccc3)CC2)c(OC)c1 | -0.4%
87 | COC(=O)C1C(c2ccccc2)C(C(=O)N2CCOCC2)C1c1ccccc1 (stereo not drawn) | -2.2%
88 | Cn1nc(-c2ccc(Cl)cc2)c2cc(C(=O)NCCCN3CCOCC3)sc21 | 8.3%
89 | COCCn1c(N)c(S(=O)(=O)c2cccs2)c2nc3ccccc3nc21 | 5%
90 | C=CCn1c(SCC(=O)C(C)(C)C)nnc1-c1cccs1 | -5.8%
91 | CCOc1ccc(N2CC(C(=O)Nc3ccccc3OC)CC2=O)cc1 (stereo not drawn) | -2.5%
92 | Cc1ccc(N(CC(O)CN(C)C)S(=O)(=O)c2ccccc2)cc1 (stereo not drawn) | 3.3%
93 | COc1ccc(Cl)cc1NC(=O)C1CCCN(S(=O)(=O)c2cccc3nonc23)C1 (stereo not drawn) | -12.6%
94 | CCOc1ccccc1N1CCN(Cc2cccc(OC)c2OC)CC1 | -10.5%
95 | O=C(c1ccc(Cl)cc1)C1CCN(C(=O)NC2CCCCC2)CC1 | -11.6%
96 | COc1ccccc1Oc1ccc(S(=O)(=O)N2CCOCC2)cc1S(=O)(=O)N1CCOCC1 | -10.8%
97 | Cc1nc(SCC#N)c2c3c(sc2n1)CCC3 | -19%
98 | CSC1=C(C#N)C(c2ccc(C)s2)CC(=O)N1 (stereo not drawn) | -8.2%
